Measurements from the supplement of paper PMC11417369.
± gives the standard deviation of the averaged measurements. Over roughly 25,000 sequences, “ln(normalized median fluorescence intensity)” has its median near 8.6; the highest 2% begin near 10. What follows is part of a selection rich in the highest values, with near analogues and random picks from the rest.

These sequences were tested on PfAP2-EXP AP2 domain (GST-tagged) (assay: gcPBM binding intensity (ln(normalized median fluorescence intensity)); higher = stronger DNA binding).
In short: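 After 1 h on an Agilent 4 × 180k array of primer-extended double-stranded 36-bp intergenic genomic probes and negative controls, bound GST-tagged P. falciparum DNA-binding domains were detected with Alexa488 anti-GST antibody and scanned at 488 nm. The domains had been expressed in E. coli, and binding took place in 1× PBS with 1% milk, 0.2 mg/ml BSA, 0.5% salmon testes DNA and 0.03% Triton X-100. Binding intensity is the highest Masliner-normalised natural-log median intensity across replicate spots of either probe orientation.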

Sequence | gcPBM binding intensity (ln)
TATTGCCCTGGACACACACACATATATATATATATA [CACACA_site5389] | 10.2 ± 0.51
AAAGGATATAGACACACACACACATATATATATATA [CACACA_site2200] | 10.2 ± 0.14
AAATATATTATAAATTGTACGTTTATATATATTATT [XGTACX_site5110] | 8.29 ± 0.37
ATATATATATATATATGTACATATATACATATACAT [XGTACX_site2350] | 9.99 ± 0.43
GAATAAAGGAGAGGCACACATATATATATATATATA [CACACA_site2452] | 10.2 ± 0.25
TTAACCTTTATATAATACGTATCATCCTCATATATA [CACACA_negctrl_site86] | 8.95 ± 0.61
TAAACAGACATATAAACACACATATAAACAGACATA [CACACA_site7214] | 8.69 ± 0.56
ATAGAAATAAAATAAAATAAAAAAAAAATAATGAAA [CACACA_negctrl_site1565] | 8.64 ± 0.43
TGAAAAAATATAATTTGTACATATCAGGCAAAAATG [XGTACX_site1824] | 8.68 ± 0.38
AAACATATAAACATATGTACATATAAACATATATAC [XGTACX_site5026] | 8.64 ± 0.33
ACATTTATTTTGAATGGTACACTATTATTATGAAAT [XGTACX_site4384] | 8.36 ± 0.38
TTATATTATACATACACACCCATATAATATGTTTTT [CACACA_site4636] | 8.73 ± 0.42
AGAAATAAGAAATATACACACATATATATATATATA [CACACA_site2808] | 10.2 ± 0.18
TATACACATATTTTTACACACATATTTTTTCATATA [CACACA_site7244] | 8.7 ± 0.38
TCAAAAATGAGTTACACACACACATATATATATATA [CACACA_site2229] | 10.2 ± 0.47
AATGAAAGGATGCTGTGTACATATATATATATATAT [XGTACX_site7901] | 10.2 ± 0.49
CATTTCTATATAAGCACACACGTGGAATTTTTTTTT [CACACA_site5537] | 8.7 ± 0.26
TTATATGCATAAAAACGTACAAAAATGTATTCATGT [XGTACX_site2215] | 8.71 ± 0.38
TATAAACACCCATATAAACACACATATAAACCAACA [CACACA_site8790] | 8.73 ± 0.43
ATATATATATATATATGGTAAAGTAAAAGGAAATAC [XGTACX_negctrl_site45] | 10.3 ± 0.3
TATATACTTTATAAATGTACATATAATGTATTATTT [XGTACX_site7313] | 8.34 ± 0.42
TATATAGAGAGATATGCACACTGTATGAATGCCCCC [CACACA_site5476] | 10.3 ± 0.38
CGAAATCATATGTACACACACATATATATATATATA [CACACA_site2151] | 10.2 ± 0.62
AATTATCAAAGTCTATACATACATACATACATACAT [GTGCAC_negctrl_site243] | 8.95 ± 0.23

Sequence | gcPBM binding intensity (ln)
TAAAAAAAAATAAAAAGTACATATATATATATATAT [XGTACX_site1155] | 10.3 ± 0.46
TTCTAACTTTTAAACACACAAATATAAATAAGTATA [CACACA_site7473] | 8.29 ± 0.62
ATTTATATTCCAATATGTACATATTTTCGTATAACC [XGTACX_site8507] | 8.88 ± 0.35
TTAAAAAAATAATTAACACACACATGTATATCTATA [CACACA_site9026] | 8.21 ± 0.42
TATATATATATATATACACACACACCCATATATATA [CACACA_site8812] | 10.3 ± 0.3
CCACACTTAAAATACACACACACCAAAAAAAAAAAA [CACACA_site2709] | 8.43 ± 0.37
TTTCTAGTTACAAGAGTGCATAATATATAAAAATAA [GTGCAC_site9874] | 8.85
TATTTATTGTGATACTACTATTATTTTATGATTAAA [CACACA_negctrl_site284] | 8.44 ± 0.42
TTAATCCTTTTTAAAAGTACACATATATATATATAT [XGTACX_site962] | 10.2 ± 0.38
TTTATTATCTTATTCACACACATATATATATATATA [CACACA_site2869] | 10.2 ± 0.41
ATTAGCTACAAACAAAGGCTACCTATAGCAAGAGGG [GTGCAC_negctrl_site33] | 8.84 ± 0.39
TAATTAAGAATATATAGTACATAGTTGAAAAACTTT [XGTACX_site6359] | 8.41 ± 0.33
ATTATAAGAAGGGGGGGTACATAAATATAAATGTAT [XGTACX_site5624] | 10.4 ± 0.2
CCTTGCCCCAGGAGTTCACACACATAATAGATTGTC [CACACA_site8138] | 8.82 ± 0.64
AATTAGATTTACTGAAGTACTTAATTTATTTTATTA [XGTACX_site3407] | 8.85 ± 0.34
TTTTATACATAAATGTGTACGTATATATAATGAATT [XGTACX_site2762] | 8.59 ± 0.32
TTTGCCATATGACACACACACATGTAAACCCCCTTT [CACACA_site6873] | 9.41 ± 0.45
TGAACAGACGAGCACACACACACATATATATATATA [CACACA_site1019] | 10.2 ± 0.26
TAATTTAAAATATATAGTACACACGTGAACACAAAT [XGTACX_site792] | 8.89 ± 0.45
TGAATATTTCTATATACACACATATATATATATATA [CACACA_site3451] | 10.3 ± 0.12
TATACATACATACATACACACACACCGATATATACA [CACACA_site8184] | 8.78 ± 0.42
ATTCATATATTTATTGCATGCAAAGTAAAATAAATA [TGCATGCA_site307] | 10.23 ± 0.099
ATTTTTATAGAATGAACACACATATTATAGCATTTA [CACACA_site6842] | 8.45 ± 0.38
AATCTTCTTAATTGTAGTACACAATTTATAAACAAA [XGTACX_site8706] | 8.61 ± 0.3
